Screening results deposited in PubChem by National Center for Advancing Translational Sciences (NCATS).
A selection: hits, their analogues and other compounds. The true share with any hit is near 5.8%.
SW480 rereplic – inducers of DNA re-replication in SW480 colon cancer cells; actives 1.8% (n = 340,000); SW480 DNA re-replication, Hoechst DNA content imaging, 48 h; Potency, µM (titrated, usually from 46.1 µM), for the others: at the top dose re-replication activation, actives largely listed as activators; further: % of control where 0% means no effect; nearly all actives have a fitted effect of over 55% in size
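Cells (250 per well) received 23 nL compound or DMSO by pin tool and were kept 48 hr at 37 C, 5% CO2. Nuclei were then stained with Hoechst for 40 min and scanned for DNA content.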
PINK1 expr mod – PINK1 expression modulation; Potency, µM (highest dose often 76.6 µM), inactives show top-dose activation (PINK1 increase), usual class: activators; actives 0.2% (n = 410,000); AID 624263; PINK1 immunofluorescence, high-content cytometry, 24 h; active means well fitted activation curve with a large enough effect; inconclusive means small, poorly fitted or top-dose-only effect; cell line not stated here; further: % of control where 0% means no effect; nearly all actives have a fitted effect of over 65% in size
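Measures PINK1 amount and localization on or inside mitochondria by immunofluorescence. Stable cells get compounds at 5 concentrations for 24 hours before fixation and staining; CCCP controls included.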
KB-3-1 tox – kills parental KB-3-1 adenocarcinoma cells; KB-3-1 viability, CellTiter-Glo ATP luminescence, 72 h; Potency, µM (series often up to 46.1 µM), hits mostly cytotoxic; actives 1.4% (n = 400,000); further: on the % scale 0 is the no-effect control and ±100 the full control effect; nearly all actives have a fitted effect of over 60% in size
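Here the drug-naive KB-3-1 line serves as comparator for MDR sub-line selectivity; cells received compound titrations, 72 h at 37 °C, then CellTiter-Glo readout.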
MCF10A rereplic – DNA re-replication induction in MCF 10a cells; MCF 10A DNA re-replication, Hoechst nuclear intensity, 48 h; Potency, µM (titrated, usually from 46.1 µM), without a hit: top-dose activity, positive = re-replication, actives largely listed as activators; actives 2.9% (n = 350,000); AID 624296; further: % of control where 0% means no effect; nearly all actives have a fitted effect of over 50% in size
ALOX12 inh – inhibitors of human 12S-lipoxygenase ALOX12; P18054; purified 12hLO, xylenol orange hydroperoxide absorbance; Potency, µM (series often up to 108 µM), for the others: at the top dose activity change, negative = inhibition, usual class: inhibitors; actives 1.1% (n = 580,000); further: on the % scale 0 is the no-effect control and ±100 the full control effect
Target sequence (P18054 whole entry, looked up): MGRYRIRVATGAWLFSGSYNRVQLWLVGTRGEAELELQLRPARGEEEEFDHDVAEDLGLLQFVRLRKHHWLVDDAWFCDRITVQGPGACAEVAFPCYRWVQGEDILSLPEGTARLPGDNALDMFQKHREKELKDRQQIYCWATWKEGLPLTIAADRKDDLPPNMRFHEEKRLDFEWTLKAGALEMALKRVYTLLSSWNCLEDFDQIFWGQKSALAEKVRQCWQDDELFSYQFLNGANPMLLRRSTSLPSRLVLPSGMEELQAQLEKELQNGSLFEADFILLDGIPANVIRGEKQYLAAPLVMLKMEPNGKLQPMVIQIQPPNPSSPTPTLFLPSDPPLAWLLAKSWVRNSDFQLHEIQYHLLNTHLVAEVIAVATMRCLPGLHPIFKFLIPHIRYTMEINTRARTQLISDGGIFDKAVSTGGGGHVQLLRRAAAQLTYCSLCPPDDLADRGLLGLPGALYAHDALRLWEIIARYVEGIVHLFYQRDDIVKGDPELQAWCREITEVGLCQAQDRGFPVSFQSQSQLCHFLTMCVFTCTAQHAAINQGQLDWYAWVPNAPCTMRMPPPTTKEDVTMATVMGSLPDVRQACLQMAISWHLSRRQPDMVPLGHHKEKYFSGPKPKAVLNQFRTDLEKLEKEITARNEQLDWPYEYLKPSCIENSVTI
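Hydroperoxide product was detected by ferrous iron/xylenol orange as the 573 to 405 nm absorbance ratio. Arachidonic acid at 40 uM (final) was turned over for 30 min at room temperature by 150 nM human 12hLO, pH 7.0 Hepes buffer, after 15 min compound preincubation.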
KB-V1 MDR tox – KB-V1 MDR subline cytotoxicity; KB-V1 MDR cells viability, CellTiter-Glo, 72 h; Potency, µM (top dose mostly 46.1 µM), hits mostly cytotoxic; actives 3.4% (n = 400,000); AID 1347076; further: on the % scale 0 is the no-effect control and ±100 the full control effect; nearly all actives have a fitted effect of over 60% in size
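Cytotoxicity toward P-gp-expressing KB-V1 cells was determined as loss of CellTiter-Glo luminescence after 72 h at 37 degrees C. Compounds were tested in quantitative HTS format across a concentration range, with curves fitted to normalized data.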
Active calls of the source: *; i = inactive; u = inconclusive; x = no result given; [ ] = another dose, or the depositor's remark. Unless noted, the call rests on the fitted dose curve; in most records, active means well fitted curve in the direction sought with a large enough effect; inconclusive means small, poorly fitted or top-dose-only effect, or another doubt; inactive means no such curve, though single readings can be large; an effect the other way counts as inactive or inconclusive. Potency means the concentration at half of the fitted maximal effect.

SMILES	SW480 rereplic	PINK1 expr mod	KB-3-1 tox	MCF10A rereplic	ALOX12 inh	KB-V1 MDR tox
Cc1cnc(C(=O)Nc2ccc(N3CCN(C(=O)OC(C)(C)C)CC3)cc2)cn1	u	11.5%	5.8µM*	u	0.0%	i
CCCCCCCCN1C(=O)C(O)=C(C(C)=O)C1c1ccccn1 (centres undefined)	-1.6%	2.0%	i	-0.5%	-8.0%	16.4µM*
CCOC(=O)CSc1nc2ccc(NC(=O)c3ccc(Cl)cc3)cc2s1	x	0.1%	i	x	-3.7%	i
C/C(=N\Nc1cc(-c2ccccc2)nc(-c2ccccc2)n1)c1ccc(O)c(C)c1	u	-2.8%	i	7.31µM*	-2.7%	u
Cc1ccc2[nH]c3ccccc3c(=O)c2c1	u	5.7%	i	16.4µM*	61.6%	i
N#Cc1ccc(NCCNc2ncccn2)nc1	x	x	x	x	-11.3%	x
O=[N+]([O-])c1ccc(C(=S)N2CCN(c3ccc(F)cc3)CC2)cc1	4.0%	-1.2%	i	23.3%	50.1µM*	i
Cc1ccc(S(=O)c2ccc([N+](=O)[O-])c3nonc23)cc1 (centres undefined)	x	6.0%	i	x	2µM*	i
O=C(CCCN=C1NS(=O)(=O)c2ccccc21)OCC(=O)c1ccccc1Cl	-4.3%	-1.3%	i	3.66µM*	-22.9%	i
O=C(c1cccs1)N(Cc1ccncc1)C1CC1	x	x	x	x	-1.1%	x
Cc1nn(Cc2ccc(F)cc2)c(C)c1NC(=O)c1cnn2c1NC(c1ccccc1)CC2C(F)(F)F (centres undefined)	0.4%	-2.7%[38.3 µM]	i	-2.0%	0.0%	i
c1ccc(CNc2ccc3c(c2)ncn3C2CCCCC2)nc1	23.1µM*	-0.2%[38.3 µM]	i	20.6µM*	0.8%	i
COc1ccc(C(=O)Nc2cccc([N+](=O)[O-])c2)cc1Br	-8.1%	8.3%	i	5.4%	184.4%	i
Cc1ccc(C(=O)N2CCCCCCNC(=O)[C@@H]3C[C@@H](C(=O)N4CCc5ccccc5C4)C[C@@H]32)s1	x	x	x	x	-0.1%	x
COc1ccc(/C=C2\CCC/C(=C\C=N\N(C)C)C2=O)cc1	-22.0%	-0.4%	i	8.2µM*	u	u
Cc1ccc(Cl)cc1NC(=O)Nc1cccc(-c2ccc(N3CCOCC3)nn2)c1	x	x	x	x	2.6%	x
O=C(c1cccc([N+](=O)[O-])c1)N1CCN(C/C=C/c2ccccc2)CC1	-0.8%	-1.0%	i	1.7%	u	u
CC(C)(C)c1coc([C@@H]2COCCN2Cc2ccc(Cl)cc2)n1	x	x	x	x	72.2%[176 µM]	x
COc1ccc2c(c1)c(C(=O)CNc1nc(C)cs1)c(C)n2C	-1.7%	3.6%	i	0.6%	8.91µM*	u
O=C(Nc1cccc(NC(=O)c2ccc([N+](=O)[O-])o2)c1)c1ccco1	4.11µM*	-0.1%	u	2.31µM*	-7.3%	u
Cc1ccoc1C(=O)OCc1cccc(C#N)c1	x	x	x	x	13.7%	x
Cc1ccc(-c2csc(/C(C#N)=C(\O)CCl)n2)cc1	6.1%	2.5%	i	16.4µM*	10.0%	i
COc1cc2c(cc1NC(=O)CCCCCN1C(=O)CCC1=O)oc1ccccc12	5.7%	0.3%[38.3 µM]	i	0.8%	-0.4%	7.31µM*
CC(C)c1ccc(-c2nnn(Cc3cc(=O)n4ccsc4n3)n2)cc1	x	x	x	x	-19.2%	x
CCOC(=O)N1CCC(n2c(SCC(=O)NCc3ccccc3)nc3ccccc3c2=O)CC1	4.4%	1.0%	i	-0.1%	0.0%	i
O=C(COC(=O)c1c2c(nc3ccccc13)/C(=C/c1cccc([N+](=O)[O-])c1)CCC2)NC1CCS(=O)(=O)C1 (centres undefined)	x	-0.2%	u	u	-0.4%	23.1µM*
CN(C)CCNC(=O)C(=O)Nc1ccc2c(c1)N(S(=O)(=O)c1cccs1)CCC2	18.4µM*	10.1%	6.51µM*	u	u	u
